These results are taken from PubChem BioAssay (EPA / NIEHS).

SMILES strings stand for the structures. The source made the active and inactive calls. The calls were made as follows: active = hit-call score of the fitted dose curve at least 0.9, where 1 is the maximum; inactive = score below 0.9.

Test [1] has as its target Bile acid receptor (Homo sapiens) (UniProt Q96RI1). In words: ATG_IR1_CIS: Attagene CIS-FACTORIAL HepG2 Assay for human Nuclear Receptor Subfamily 1 Group H Member 4 (NR1H4), IR1 submotif (AID 2282946). Conditions: IR1 reporter transcription, actives raise or lower the signal. The method, boiled down:
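Transient MRTU transfection, HepG2; 24 h dosing; RNA → RT-PCR → 6-FAM primer extension → HpaI digest → capillary electrophoresis fluorescence. Gain/loss of signal fitted relative to DMSO.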

Test [2] can be described thus: ATG_ISRE_CIS: Attagene CIS-FACTORIAL HepG2 Assay for human Interferon Regulatory Factor 1 (IRF1) binding to an Interferon-Stimulated Response Element (ISRE) (AID 2282948). To be noted: HepG2 ISRE cis-reporter (Attagene), mRNA transcription readout; actives raise or lower the signal. The method, boiled down:
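Transiently transfected HepG2 cells carrying cis-element reporter units, dosed 24 hours. Reporter mRNA quantified by RT-PCR, fluorescent primer extension, HpaI digestion and capillary electrophoresis. Bidirectional fitting relative to DMSO.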

Test [3] can be described thus: ATG_M_32_CIS: Attagene CIS-FACTORIAL HepG2 Assay for M32 Transcription Factor (Internal Marker) (AID 2282949).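 Also: background control marker of the multiplexed CIS panel rather than a real target.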 Conditions: HepG2 Attagene cis-factorial M32 reporter, mRNA; actives raise or lower the signal. Put shortly: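 Following 24 h chemical exposure of HepG2 cells transiently expressing cis-promoter reporter constructs, reporter transcript levels were determined by RT-PCR with fluorescent labelling and capillary electrophoresis, then fitted bidirectionally against DMSO.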

Test [4] can be described thus: ATG_M_06_CIS: Attagene CIS-FACTORIAL HepG2 Assay for M06 Transcription Factor (Internal Marker) (AID 2282950). Conditions: HepG2 Attagene CIS-FACTORIAL M06 internal marker reporter; actives raise or lower the signal. The method, boiled down:
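Terse: HepG2, transient MRTU transfection (FuGene 6), 24 h dosing; total RNA, oligo(dT) RT, PCR, FAM label, HpaI cut, capillary electrophoresis; bidirectional fit vs DMSO baseline; background-control endpoint.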

Test [5] has as its target Hypoxia-inducible factor 1-alpha (Homo sapiens) (UniProt Q16665). In words: ATG_HIF1a_CIS: Attagene CIS-FACTORIAL HepG2 Assay for human Hypoxia Inducible Factor 1 (HIF1A) (AID 2282951). To be noted: HepG2 Attagene cis-factorial HIF1a reporter transcription; actives raise or lower the signal. The method, boiled down: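 Transient MRTU transfection of human HepG2 liver cells, 24 h compound treatment, then total RNA isolation, oligo(dT) reverse transcription, PCR amplification, fluorescent labelling and capillary electrophoresis of reporter fragments. Gain or loss relative to DMSO.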

The target in test [6] is Hepatocyte nuclear factor 6 (Homo sapiens) (UniProt Q9UBC0). The experiment in a line: ATG_HNF6_CIS: Attagene CIS-FACTORIAL HepG2 Assay for human Hepatocyte Nuclear Factor 6 (HNF6) (AID 2282952). Conditions: HepG2 Attagene cis-factorial HNF6 reporter transcription; actives raise or lower the signal. Put shortly:
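Cells are HepG2 carrying transiently transfected cis-promoter reporter units. Treatment lasts 24 h, after which reporter transcripts are reverse-transcribed, amplified, FAM-labelled and sized by capillary electrophoresis. DMSO serves as baseline.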

The target in test [7] is Heat shock factor protein 1 (Homo sapiens) (UniProt Q00613). In words: ATG_HSE_CIS: Attagene CIS-FACTORIAL HepG2 Assay for human Heat Shock Transcription Factor 1 (HSE) (AID 2282953). Conditions: HepG2 HSE cis-reporter, Attagene RNA transcription; actives raise or lower the signal. The method, boiled down: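 Read-out: fluorescence of reporter-specific RT-PCR fragments separated by capillary electrophoresis. HepG2 carrying transfected cis-element reporter units; 24 h dosing; activity fitted in both directions relative to DMSO baseline.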
Heat shock factor protein 1 (Homo sapiens), sequence (Q00613 whole entry, looked up, the tested form may be a part): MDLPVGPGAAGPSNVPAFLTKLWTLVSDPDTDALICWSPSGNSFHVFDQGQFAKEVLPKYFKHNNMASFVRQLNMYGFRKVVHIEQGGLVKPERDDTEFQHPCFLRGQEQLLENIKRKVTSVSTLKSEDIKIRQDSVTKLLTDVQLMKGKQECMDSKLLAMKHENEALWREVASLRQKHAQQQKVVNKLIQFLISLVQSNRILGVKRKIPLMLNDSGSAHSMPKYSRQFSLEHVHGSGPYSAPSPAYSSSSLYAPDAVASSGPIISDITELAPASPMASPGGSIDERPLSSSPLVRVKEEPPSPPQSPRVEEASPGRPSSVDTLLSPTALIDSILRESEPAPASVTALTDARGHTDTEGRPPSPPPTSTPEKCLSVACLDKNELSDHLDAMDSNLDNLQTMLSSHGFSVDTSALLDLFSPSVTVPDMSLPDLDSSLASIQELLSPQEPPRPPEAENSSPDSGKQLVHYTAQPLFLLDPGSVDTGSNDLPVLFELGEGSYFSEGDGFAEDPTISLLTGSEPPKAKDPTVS

Test [8] is described as follows: ATG_MRE_CIS: Attagene CIS-FACTORIAL HepG2 Assay for human Metal Responsive Element (MRE) (AID 2282954). Conditions: HepG2 MRE cis-reporter transcription, Attagene multiplex; actives raise or lower the signal. The method, boiled down: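 HepG2 cells transiently transfected with multiple cis-element reporter units measure endogenous MTF1-driven transcription. After 24 h compound exposure, reporter mRNA is quantified by RT-PCR with 6-FAM labelling, HpaI digestion and capillary electrophoresis; bidirectional fits versus DMSO.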

Test [9] can be described thus: ATG_PBREM_CIS: Attagene CIS-FACTORIAL HepG2 Assay for human Phenobarbital-responsive Enhancer Module (PBREM) (AID 2282955). Conditions: HepG2 PBREM cis-reporter, Attagene multiplexed transcription; actives raise or lower the signal. The method, boiled down:
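Endogenous transcription factors in human liver HepG2 cells drive a PBREM cis-element reporter, whose transcript level after 24 h treatment is quantified by RT-PCR with capillary electrophoresis; activity fitted in both directions against DMSO.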

Test [10] addresses Paired box protein Pax-6 (Homo sapiens) (UniProt P26367). The experiment in a line: ATG_Pax6_CIS: Attagene CIS-FACTORIAL HepG2 Assay for human Paired Box 6 (PAX6) (AID 2282956). To be noted: HepG2 CIS-FACTORIAL PAX6 reporter transcription, RNA readout; actives raise or lower the signal. Put shortly:
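HepG2 cells transiently transfected with cis-promoter-driven multiplexed reporter units sensing endogenous transcription factor activity; 24 h chemical exposure. Reporter mRNA quantified by RT-PCR, 6-FAM labelling, HpaI digestion and capillary electrophoresis; bidirectional fit versus DMSO baseline.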

The nature of test [11]: ATG_PXRE_CIS: Attagene CIS-FACTORIAL HepG2 Assay for human Pregnane X Receptor Element (PXRE) (AID 2282957). To be noted: HepG2 Attagene CIS-FACTORIAL PXRE reporter, mRNA; actives raise or lower the signal. The method, boiled down: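 Multiplexed cis-reporter assay in transiently transfected human HepG2 cells; 24 h chemical exposure. Reporter transcripts quantified by RT-PCR with fluorescent labeling and capillary electrophoresis.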

A short description of test [12]: ATG_PPRE_CIS: Attagene CIS-FACTORIAL HepG2 Assay for human Peroxisome Proliferator-activated Response Element (PPRE) (AID 2282958). To be noted: HepG2 PPRE cis-element reporter, Attagene transcription factor profiling; actives raise or lower the signal. The method, boiled down:
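HepG2, transient MRTU transfection (cis promoter elements, endogenous TFs). 24 h dosing. RNA → oligo(dT) RT → PCR → 6-FAM primer extension → HpaI digest → CE. Bidirectional fit vs DMSO.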

A short description of test [13]: ATG_RORE_CIS: Attagene CIS-FACTORIAL HepG2 Assay for human RAR-related Orphan Receptor Element (RORE) (AID 2282959). To be noted: HepG2 Attagene cis-factorial RORE reporter, mRNA; actives raise or lower the signal. The method, boiled down:
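Transient MRTU transfection of human HepG2 liver cells (FuGene 6); 24 h compound exposure; TriZol RNA, oligo(dT) RT, PCR, FAM labeling, HpaI cut, CE fragment analysis. DMSO = negative control/baseline.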

Test [14] is described as follows: ATG_Sox_CIS: Attagene CIS-FACTORIAL HepG2 Assay for human SRY-box transcription factor (SOX) (AID 2282960). Conditions: HepG2 Attagene cis-factorial SOX reporter, mRNA; actives raise or lower the signal. Put shortly: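 Endogenous factor activity in human liver HepG2 cells carrying transfected cis-regulated reporter units. RNA taken 24 h post-dose, reverse-transcribed, PCR-amplified and sized by capillary electrophoresis. Gain or loss of signal fitted relative to DMSO.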

Test [15] has as its target Transcription factor Sp1 (Homo sapiens) (UniProt P08047). The experiment in a line: ATG_Sp1_CIS: Attagene CIS-FACTORIAL HepG2 Assay for human Specificity Protein 1 (Sp1) (AID 2282961). To be noted: HepG2 Sp1 cis-reporter transcription, actives raise or lower the signal. The method, boiled down:
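Transient MRTU-transfected HepG2, 24 h compound exposure. Total RNA → oligo(dT) RT → PCR of reporter → 6-FAM primer extension → HpaI digest → CE. Endpoint fitted both directions vs DMSO.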

Test [16] in a line: ATG_SREBP_CIS: Attagene CIS-FACTORIAL HepG2 Assay for human Sterol Regulatory Element Binding (SREBP) (AID 2282962). To be noted: HepG2 Attagene cis-factorial SREBP reporter, mRNA; actives raise or lower the signal. Put shortly: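 HepG2 cells transiently transfected with multiplexed cis-promoter reporter units sensing endogenous transcription factors; reporter mRNA measured 24 h after dosing by RT-PCR, 6-FAM labeling, HpaI digestion and capillary electrophoresis. Bidirectional fit versus DMSO.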

Test [17] deals with Signal transducer and activator of transcription 3 (Homo sapiens) (UniProt P40763). The experiment in a line: ATG_STAT3_CIS: Attagene CIS-FACTORIAL HepG2 Assay for human Signal Transducer and Activator of Transcription 3 (STAT3) (AID 2282963). Conditions: HepG2, Attagene cis-factorial STAT3 reporter transcription; actives raise or lower the signal. The method, boiled down: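 HepG2 cells transiently transfected with cis-element-driven multiple reporter transcription units; after 24 h chemical exposure, reporter mRNA measured by RT-PCR, 6-FAM primer-extension labelling, HpaI digestion and capillary electrophoresis. Bidirectional fitting versus DMSO baseline.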
Signal transducer and activator of transcription 3 (Homo sapiens), sequence (P40763 whole entry, looked up): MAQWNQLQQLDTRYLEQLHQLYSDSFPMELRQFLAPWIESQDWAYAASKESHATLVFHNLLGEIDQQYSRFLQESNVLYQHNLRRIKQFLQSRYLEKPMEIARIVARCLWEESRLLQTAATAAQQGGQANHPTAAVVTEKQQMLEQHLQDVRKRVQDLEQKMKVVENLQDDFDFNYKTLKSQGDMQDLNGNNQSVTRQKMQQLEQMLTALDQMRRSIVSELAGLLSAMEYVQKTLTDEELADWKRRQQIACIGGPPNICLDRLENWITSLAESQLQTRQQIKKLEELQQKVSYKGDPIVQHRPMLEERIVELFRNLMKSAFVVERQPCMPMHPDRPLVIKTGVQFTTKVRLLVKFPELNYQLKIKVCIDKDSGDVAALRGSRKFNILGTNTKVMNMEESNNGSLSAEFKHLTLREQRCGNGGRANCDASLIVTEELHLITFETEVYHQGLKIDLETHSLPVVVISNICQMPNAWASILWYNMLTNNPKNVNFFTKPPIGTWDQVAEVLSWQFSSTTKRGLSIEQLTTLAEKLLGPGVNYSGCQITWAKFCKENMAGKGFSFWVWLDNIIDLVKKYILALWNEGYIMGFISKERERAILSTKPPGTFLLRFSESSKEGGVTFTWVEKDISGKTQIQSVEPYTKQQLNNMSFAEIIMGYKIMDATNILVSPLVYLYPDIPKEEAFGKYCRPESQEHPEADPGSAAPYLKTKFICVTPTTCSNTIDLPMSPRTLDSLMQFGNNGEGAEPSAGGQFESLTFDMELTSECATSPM

Test [18] is described as follows: ATG_TA_CIS: Attagene CIS-FACTORIAL HepG2 Assay for human TA Basal Promoter (AID 2282964). To be noted: HepG2 Attagene CIS-factorial TA basal promoter reporter; actives raise or lower the signal. Put shortly:
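Transfected HepG2, 24 h compound exposure; RNA → RT-PCR → FAM primer extension → HpaI cut → CE fluorescence. Gain/loss-of-signal fitted against DMSO negative control. Background-control readout.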

Test [19] in a line: ATG_TCF_b_cat_CIS: Attagene CIS-FACTORIAL HepG2 Assay for human T-Cell-Factor with beta-catenin (TCF/b-cat) (AID 2282965). To be noted: HepG2 TCF/beta-catenin cis-reporter transcription, actives raise or lower the signal. Put shortly: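 In this cis-format system, transfected HepG2 cells report endogenous transcription factor activity. Readout after 24 h exposure is reporter transcript abundance from RT-PCR and capillary electrophoresis, analysed for gain or loss of signal versus DMSO.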

Test [20] in a line: ATG_GRE_CIS: Attagene CIS-FACTORIAL HepG2 Assay for human Glucocorticoid Response Elements (GRE) (AID 2282947). Conditions: HepG2 GRE cis-reporter, Attagene multiplex mRNA; actives raise or lower the signal. The method, boiled down: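 HepG2 cells transiently transfected with multiple cis-promoter reporter units measure endogenous TF activity; 24 h compound exposure. Reporter mRNA quantified by RT-PCR, FAM labelling, HpaI digestion and capillary electrophoresis; bidirectional fit vs DMSO baseline.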

Bile acid receptor (Homo sapiens), sequence (Q96RI1 whole entry, looked up): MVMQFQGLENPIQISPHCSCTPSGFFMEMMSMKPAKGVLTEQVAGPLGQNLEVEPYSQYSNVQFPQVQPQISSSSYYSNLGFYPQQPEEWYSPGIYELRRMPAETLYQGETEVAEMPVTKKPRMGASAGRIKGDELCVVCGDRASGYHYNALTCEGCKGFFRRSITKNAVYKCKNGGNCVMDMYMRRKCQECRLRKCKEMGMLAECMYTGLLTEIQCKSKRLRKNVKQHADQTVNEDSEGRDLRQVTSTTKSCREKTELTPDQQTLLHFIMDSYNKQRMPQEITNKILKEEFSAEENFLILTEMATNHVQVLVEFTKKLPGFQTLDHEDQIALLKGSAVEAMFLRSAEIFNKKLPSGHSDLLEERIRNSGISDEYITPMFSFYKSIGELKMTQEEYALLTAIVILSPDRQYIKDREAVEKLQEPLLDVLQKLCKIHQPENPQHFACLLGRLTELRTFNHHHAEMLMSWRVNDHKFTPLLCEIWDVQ
Hypoxia-inducible factor 1-alpha (Homo sapiens), sequence (Q16665 whole entry, looked up, the tested form may be a part): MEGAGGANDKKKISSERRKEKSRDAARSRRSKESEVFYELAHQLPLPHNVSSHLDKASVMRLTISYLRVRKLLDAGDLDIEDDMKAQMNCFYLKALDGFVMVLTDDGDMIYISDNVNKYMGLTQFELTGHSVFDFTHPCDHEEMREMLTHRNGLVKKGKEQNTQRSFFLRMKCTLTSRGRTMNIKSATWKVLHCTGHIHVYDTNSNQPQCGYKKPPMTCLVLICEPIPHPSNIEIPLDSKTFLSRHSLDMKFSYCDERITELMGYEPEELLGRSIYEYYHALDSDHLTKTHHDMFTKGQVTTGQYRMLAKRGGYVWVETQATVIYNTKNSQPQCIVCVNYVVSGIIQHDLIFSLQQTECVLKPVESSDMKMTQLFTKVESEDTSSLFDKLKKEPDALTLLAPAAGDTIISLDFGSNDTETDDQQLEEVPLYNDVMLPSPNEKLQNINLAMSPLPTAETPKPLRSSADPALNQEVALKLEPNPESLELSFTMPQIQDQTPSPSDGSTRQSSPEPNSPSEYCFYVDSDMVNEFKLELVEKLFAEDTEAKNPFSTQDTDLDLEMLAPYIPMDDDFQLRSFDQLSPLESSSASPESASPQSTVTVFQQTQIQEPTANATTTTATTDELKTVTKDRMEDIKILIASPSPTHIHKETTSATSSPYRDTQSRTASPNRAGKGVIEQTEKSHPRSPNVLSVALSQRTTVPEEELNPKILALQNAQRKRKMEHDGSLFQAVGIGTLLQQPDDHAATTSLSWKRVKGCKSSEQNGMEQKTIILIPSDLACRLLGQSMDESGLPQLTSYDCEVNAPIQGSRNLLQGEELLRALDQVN
Hepatocyte nuclear factor 6 (Homo sapiens), sequence (Q9UBC0 whole entry, looked up): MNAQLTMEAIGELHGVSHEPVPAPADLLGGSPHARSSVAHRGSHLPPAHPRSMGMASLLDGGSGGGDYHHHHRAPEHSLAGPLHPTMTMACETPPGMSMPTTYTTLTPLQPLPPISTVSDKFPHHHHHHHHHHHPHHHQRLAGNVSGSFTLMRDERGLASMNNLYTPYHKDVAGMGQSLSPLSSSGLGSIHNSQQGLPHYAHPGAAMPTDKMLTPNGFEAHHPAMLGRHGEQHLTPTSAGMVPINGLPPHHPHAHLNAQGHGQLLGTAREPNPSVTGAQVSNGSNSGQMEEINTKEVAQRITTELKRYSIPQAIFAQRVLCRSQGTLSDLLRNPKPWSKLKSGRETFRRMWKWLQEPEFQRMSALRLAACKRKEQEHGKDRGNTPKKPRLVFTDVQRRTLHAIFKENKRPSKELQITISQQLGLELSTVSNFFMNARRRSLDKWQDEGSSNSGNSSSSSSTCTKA
Paired box protein Pax-6 (Homo sapiens), sequence (P26367 whole entry, looked up): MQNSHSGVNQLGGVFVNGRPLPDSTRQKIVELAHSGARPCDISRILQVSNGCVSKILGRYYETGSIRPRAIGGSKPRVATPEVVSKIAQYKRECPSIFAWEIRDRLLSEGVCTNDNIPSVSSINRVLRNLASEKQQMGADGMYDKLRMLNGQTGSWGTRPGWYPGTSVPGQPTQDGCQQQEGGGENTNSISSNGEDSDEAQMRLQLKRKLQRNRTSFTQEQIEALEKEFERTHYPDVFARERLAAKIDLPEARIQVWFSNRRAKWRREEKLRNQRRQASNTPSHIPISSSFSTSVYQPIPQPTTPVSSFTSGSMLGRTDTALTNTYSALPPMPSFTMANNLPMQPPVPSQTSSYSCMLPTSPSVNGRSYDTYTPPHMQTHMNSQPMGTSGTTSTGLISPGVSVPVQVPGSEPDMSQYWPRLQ
Transcription factor Sp1 (Homo sapiens), sequence (P08047 whole entry, looked up): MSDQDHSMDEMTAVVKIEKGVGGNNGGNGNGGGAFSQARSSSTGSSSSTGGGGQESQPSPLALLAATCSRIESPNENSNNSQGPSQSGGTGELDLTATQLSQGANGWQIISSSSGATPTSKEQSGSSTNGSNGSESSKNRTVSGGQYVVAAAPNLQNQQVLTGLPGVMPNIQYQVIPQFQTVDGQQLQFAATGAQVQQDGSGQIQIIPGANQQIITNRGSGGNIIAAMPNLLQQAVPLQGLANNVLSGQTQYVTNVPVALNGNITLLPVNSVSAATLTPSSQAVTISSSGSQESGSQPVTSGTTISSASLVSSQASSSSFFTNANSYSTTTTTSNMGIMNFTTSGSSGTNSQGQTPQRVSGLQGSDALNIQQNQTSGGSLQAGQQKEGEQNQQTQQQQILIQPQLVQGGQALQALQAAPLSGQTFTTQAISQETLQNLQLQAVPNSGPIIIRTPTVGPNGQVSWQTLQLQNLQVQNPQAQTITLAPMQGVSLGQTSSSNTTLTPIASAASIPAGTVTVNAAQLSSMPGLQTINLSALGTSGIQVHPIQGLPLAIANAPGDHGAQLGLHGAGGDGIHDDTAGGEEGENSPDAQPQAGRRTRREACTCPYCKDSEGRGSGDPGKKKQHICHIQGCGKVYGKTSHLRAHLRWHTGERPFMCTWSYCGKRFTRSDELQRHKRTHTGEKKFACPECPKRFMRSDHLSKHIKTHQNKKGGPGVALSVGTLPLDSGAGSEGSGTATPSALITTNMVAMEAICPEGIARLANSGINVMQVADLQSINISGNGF

As for `OCc1ccc(Cl)cc1Cl`, the outcome in [1], in test [2], in test [3], in test [4], in test [5] and in test [6] was inactive. Further, the compound was classed as inactive in [7], in test [8], in test [9], in [10], in [11] and in test [12]. For the same compound, the compound was classed as inactive in test [13], in [14], in test [15], in [16], in test [17] and in test [18]. Besides, the outcome in test [19] was inactive.

For the compound `CC(=O)O[C@@H]1C[C@@H]2CC[C@@]1(C)C2(C)C`, the outcome in test [1], in test [20], in [3], in [4], in test [5] and in test [6] was inactive. The call in test [7], in test [8], in test [9], in test [11], in test [13] and in [14] was inactive. For the same compound, the outcome in [15], in test [16], in [17], in [18] and in test [19] was inactive.

For `CS(C)=O`, the outcome in test [1], in [20], in test [2], in test [4], in test [5] and in test [6] was inactive. The compound was called inactive in test [7], in test [8], in [10], in test [11], in test [12] and in [13]. In addition, the compound was classed as inactive in test [15], in test [16], in test [17], in [18] and in test [19].

Regarding `CC[N+](C)(CC)CC`, the result in test [1], in [20], in test [2], in test [5], in test [6] and in test [7] was inactive. Further, the outcome in [8], in [9], in test [11], in [13], in test [14] and in test [15] was inactive. For the same compound, the result in test [16] and in test [19] was inactive.

With `Nc1ccc(N)c2c1C(=O)c1ccccc1C2=O`, the result in test [1], in test [20], in [2], in test [3], in test [5] and in test [6] was inactive. The result in [8], in [9], in [10], in test [11], in test [13] and in test [14] was inactive. Besides, the outcome in test [15], in test [16], in test [17], in test [18] and in test [19] was inactive. Further, the AC50 in test [12] was 4.05 µM (active).
